Assay results published in publication PMC4336329 (PLoS ONE, 2015).
Out of some 310,000 compounds screened, about 14,000 (4.5%) showed an effect of 50% or more. Effects have a minus sign here. Many of the other results were omitted from the sample, so strong results are more common in it than they were.

Biological target: human ether-à-go-go-related gene (hERG) potassium channel (human, UniProt Q12809)
Assay: primary screen, population patch clamp on CHO cells stably expressing hERG; higher = less effect of the substance
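Also: peak tail current of the secondary pulse compared with the same well before compound.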

Sequence of human ether-à-go-go-related gene (hERG) potassium channel (Q12809 whole entry, looked up): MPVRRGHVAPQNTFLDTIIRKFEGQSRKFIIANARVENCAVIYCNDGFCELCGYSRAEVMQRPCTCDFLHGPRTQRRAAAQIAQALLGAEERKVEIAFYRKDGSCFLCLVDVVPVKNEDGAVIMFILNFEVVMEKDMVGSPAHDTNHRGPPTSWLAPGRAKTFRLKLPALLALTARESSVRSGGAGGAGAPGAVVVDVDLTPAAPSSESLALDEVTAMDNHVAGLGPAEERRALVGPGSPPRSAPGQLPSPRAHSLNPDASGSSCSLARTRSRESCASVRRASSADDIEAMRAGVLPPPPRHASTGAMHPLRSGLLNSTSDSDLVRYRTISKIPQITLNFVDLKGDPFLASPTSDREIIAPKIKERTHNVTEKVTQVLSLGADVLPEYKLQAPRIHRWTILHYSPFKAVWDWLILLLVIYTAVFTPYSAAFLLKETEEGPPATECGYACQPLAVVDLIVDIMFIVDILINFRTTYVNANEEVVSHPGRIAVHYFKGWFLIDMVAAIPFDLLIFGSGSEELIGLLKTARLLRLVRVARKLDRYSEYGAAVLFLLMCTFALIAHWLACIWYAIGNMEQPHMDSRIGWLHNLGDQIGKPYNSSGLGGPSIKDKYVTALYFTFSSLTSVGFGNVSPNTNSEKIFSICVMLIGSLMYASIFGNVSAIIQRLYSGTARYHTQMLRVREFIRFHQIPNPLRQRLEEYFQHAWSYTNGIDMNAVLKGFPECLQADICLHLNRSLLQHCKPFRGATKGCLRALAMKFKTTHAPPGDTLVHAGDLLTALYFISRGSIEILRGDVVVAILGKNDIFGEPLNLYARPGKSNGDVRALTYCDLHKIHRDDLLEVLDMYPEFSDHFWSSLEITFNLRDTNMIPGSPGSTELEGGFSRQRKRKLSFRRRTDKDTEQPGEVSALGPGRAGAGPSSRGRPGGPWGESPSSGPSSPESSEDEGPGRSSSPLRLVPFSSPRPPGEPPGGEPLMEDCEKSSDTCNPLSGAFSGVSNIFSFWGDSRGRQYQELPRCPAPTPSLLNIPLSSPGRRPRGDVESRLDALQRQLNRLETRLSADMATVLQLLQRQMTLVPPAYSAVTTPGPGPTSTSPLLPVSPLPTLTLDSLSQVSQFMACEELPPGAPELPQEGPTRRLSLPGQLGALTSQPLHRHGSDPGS

| SMILES | hERG current change (%, negative = inhibition) at 10uM [%] |
| --- | --- |
| Cc1ccc(-n2cc[nH]c2=S)cc1C | 22.7 |
| CCOC(=O)C1(CCOc2ccccc2)CCN(Cc2cccc3c2OCO3)CC1 | -64.6 |
| COCCn1nnnc1C(c1ccc2ncccc2c1)N1CCN(c2ccccc2F)CC1 (stereo not drawn) | -19.4 |
| CCCCn1c(=O)[nH]c(=O)c2c1nc(-c1ccc(-c3ccc(F)cc3)o1)n2C | -55 |
| Cc1ccc(OCc2nnc(NC(=O)c3ccco3)s2)cc1 | 6.86 |
| CCOc1ccc2oc(C(=O)O)c(C)c2c1 | 4.62 |
| Cc1ccc(S(=O)(=O)NNC(=O)c2ccoc2C)cc1 | -70.6 |
| COc1cc(OC)cc(C(=O)Nc2ccc(S(=O)(=O)Nc3ncccn3)cc2)c1 | 12.8 |
| Cc1ccc2nc(NC(=O)c3ccc(Br)o3)sc2c1 | 20.6 |
| COc1ccc(C(=O)N(C)CCCC2CCCC2)cc1OC1CCN(C(C)=O)CC1 | -32.2 |
| Cc1ccc(-c2noc(-c3ccccc3C(=O)NCC3CCCO3)n2)cc1 (stereo not drawn) | -18.6 |
| Cc1ccc2c(c1)c1nnc(SCC(=O)N3CCN(c4ccc(F)cc4)CC3)nc1n2CC(=O)O | -63.1 |
| CC(C)OCCCn1c(SC(C)C(=O)NCC2CCCO2)nc2cc(Cl)ccc2c1=O (stereo not drawn) | -20.6 |
| COc1ccc(C(O)P(=O)(OCC(C)C)c2ccc(N(C)C)cc2)c(OC)c1 (stereo not drawn) | -3.56 |
| COc1ccc2nc(/N=C/c3c(O)n(-c4cccc(Cl)c4)c(=O)[nH]c3=O)sc2c1 | 2.53 |
| O=C(NC1CCCCC1)N1CCN(c2ccc([N+](=O)[O-])cc2)CC1 | -92.4 |
| O=C1c2ccccc2C(=O)N1OCCOCCOCCON1C(=O)c2ccccc2C1=O | -29.2 |
| Cc1nc2ccc(NC(=O)Cc3cccs3)cc2s1 | 11 |
| COc1cc(OC)c(C2SCCS2)c(OC)c1 | 2.14 |
| CCCNC(=O)CN(CCc1ccccc1)S(C)(=O)=O | 8.94 |
| Cc1ccc(CN2CCSCC2)c(C)c1 | 16.9 |
| CCN(CC)S(=O)(=O)c1cccc(-c2nnc(SCc3ncc(-c4ccccc4)o3)n2C)c1 | -68.2 |
| Cc1cccc(N/C(N)=N/c2nc(C)cc(C)n2)c1 | -28 |
| CC(=O)Nc1cc(C(=O)N2CCc3ccccc3C2)ccc1Sc1ccc(C)cc1 | -53.6 |

| SMILES | hERG current change (%, negative = inhibition) at 10uM [%] |
| --- | --- |
| COc1ccc(-n2c(COc3ccc(Cl)cc3)nnc2SCc2ccc(C#N)cc2)cc1 | 0.977 |
| O=C(CSc1ncnc2sccc12)Nc1ccccc1 | 21.2 |
| Cc1c(C(=O)NC2CCN(Cc3ccccc3)C2)oc2ccc(Br)cc12 (stereo not drawn) | -61.8 |
| O=C1CSC(c2cccnc2)N1c1ccccc1 (stereo not drawn) | 13 |
| Cc1cc(C)c(NC(=S)NC(=O)c2c(Cl)c(C)nn2C)c([N+](=O)[O-])c1 | 12.2 |
| O=C(c1ccco1)N1CCN(C(=S)Nc2cc(F)cc(F)c2)CC1 | -16.5 |
| Cc1cc(C)c(C#N)c(SCc2ccccc2)n1 | 11.2 |
| Cc1ccc(CNC(=O)c2cc3c(s2)CN(Cc2ccccc2)C3)cc1.Cl | 3.85 |
| COc1ccc(CNc2nc(SCc3cc(=O)n4cc(Cl)ccc4n3)nc3ccccc23)cc1 | -44 |
| CCOC(=O)c1c(CN2CCCCC2)n(C)c2cc(Br)c(O)c(CN(C)C)c12 | -19 |
| CCC1CCCCN1CCCNC(=O)c1ccc2c(c1)c(C)c(C)n2C (stereo not drawn) | -35 |
| Cc1cccc(C)c1NC(=O)CNC(=O)C(NC(=O)c1ccc(C(C)(C)C)cc1)C(C)C (stereo not drawn) | 14.4 |
| CCn1c(SCC(=O)Nc2ncc(C(F)(F)F)cc2Cl)nnc1-c1ccccc1 | -12.6 |
| COc1ccc(N2CCN(C(CNC(=O)c3ccc4c(c3)OCO4)c3cccnc3)CC2)cc1 (stereo not drawn) | -16.2 |
| COc1cccc(C(=O)N2CCN(Cc3cccc(F)c3)CC2)c1.O=C(O)C(=O)O | -7.48 |
| COc1ccc(-c2nnc3sc(-c4ccccn4)nn23)cc1 | -13.2 |
| CSc1cccc(NC(=S)N(CCN(C)C)C(C)c2ccncc2)c1 (stereo not drawn) | -50.6 |
| COc1ccc2cc(Br)ccc2c1CC(=O)N(C)C | 10.7 |
| CCn1c(COc2ccc(Cl)cc2)nnc1SCC(=O)Nc1ccc2c(c1)OCO2 | 3.98 |
| COCCn1c(SCC(=O)N2CCCCCC2)nc2c([nH]c3ccccc32)c1=O | -5.06 |
| Cc1ccc2[nH]c(=O)c(CN(CC3CCCO3)C(=S)Nc3ccccc3)cc2c1 (stereo not drawn) | -8.2 |
| Nc1nnnn1/N=C\c1ccc(Cl)c([N+](=O)[O-])c1 | 3.26 |
| CCC(=O)N/N=C/c1ccc(OS(=O)(=O)c2ccccc2)cc1 | -17.5 |
| CCOC(=O)/C(C#N)=C/C=C1/C=CC=CN1C | 3.01 |

| SMILES | hERG current change (%, negative = inhibition) at 10uM [%] |
| --- | --- |
| Cc1cc(C)cc(OCc2ccc(C(=O)NN)o2)c1 | 14.2 |
| Cc1nnc(SCC(=O)Nc2ncc(Cl)cc2Cl)n1Cc1ccccc1 | -15.6 |
| CCCN1CCN(C(=O)c2ccc(Sc3ccc(C)cc3)c(NC(C)=O)c2)CC1 | -50.6 |
| O=C(c1cccs1)N1CCN(c2nc3c(F)cc(F)cc3s2)CC1 | -50.1 |
| CCN(CC)CCn1c2c(c(SCC(=O)Nc3nccs3)nc1=O)CCCC2 | -59.5 |
| COc1ccc(-n2c(C)cc(C(=O)CN3CCCCC3)c2C)cc1 | 1.6 |
| Cc1nc(N2CCOCC2)c2c3c(sc2n1)CCC3 | 10.4 |
| CCc1ccc(CN2CCN(C(=O)c3ccco3)CC2)cc1.O=C(O)C(=O)O | -23.8 |
| CCOC(=O)c1ccc(Nc2cc(C)nc3ncnn23)cc1 | -15.1 |
| Cn1cc(CN2CCCC(C(=O)c3nccn3C)C2)c(-c2cccc(Cl)c2)n1 (stereo not drawn) | -31.1 |
| CC(=O)c1ccc(NC(=S)N(Cc2ccccc2)C(C)C2CC2)cc1 (stereo not drawn) | 5.51 |
| CCCCCc1cc(=O)oc2c(C(CCN3CCCC(C)C3)c3ccc4c(c3)OCO4)c(OC)cc(OC)c12 (stereo not drawn) | -7.33 |
| O=C(NCC1(N2CCOCC2)CCCCC1)c1cccc(S(=O)(=O)Nc2ccc(F)cc2)c1 | -44.1 |
| O=C(NCCN1CCCCC1)c1ccco1 | 7.02 |
| CC(Oc1ccccc1)C(=O)N1CCN(c2ccc(N3CCOCC3)nn2)CC1 (stereo not drawn) | -3.79 |
| COc1cc(C)nc(N2CCCC(C(=O)Nc3cc(Cl)ccc3OC)C2)n1 (stereo not drawn) | 9.96 |
| Cc1nc2ccccc2c2c1CC(C(C)(Cl)Br)O2 (stereo not drawn) | -61.6 |
| COc1cc(S(=O)(=O)NCc2cccnc2)ccc1F | -5.7 |
| CSc1ccc(CCNC(=O)C2CCCN(c3ncnc4c3nc3n4CCCCC3)C2)cc1 (stereo not drawn) | -61.8 |
| COc1ccc(NC(=O)C2=CC(c3ccco3)=NS(=O)(=O)N2C)cc1 | 0.0772 |
| CCOc1ccc(C(C(=O)NC2CCCCC2)N(CCOC)C(=O)c2snc(C(N)=O)c2N)cc1 (stereo not drawn) | -47.5 |
| O=C(CN1CCC(C(=O)c2ccc(Cl)cc2)CC1)Nc1ccc2c(c1)OCCO2 | -44.9 |
| COc1ccc(F)cc1C(=O)C1CCCN(Cc2ccc(Sc3nncn3C)o2)C1 (stereo not drawn) | 12.6 |
| CN(C)CCCN(C(=O)c1ccc(S(=O)(=O)N2CCOCC2)cc1)c1nc2cc3c(cc2s1)OCO3.Cl | -61.4 |

| SMILES | hERG current change (%, negative = inhibition) at 10uM [%] |
| --- | --- |
| C/C(=N\NC(=O)C1CCCN(S(=O)(=O)c2ccccc2)C1)c1ccccn1 (stereo not drawn) | -20.8 |
| CCOc1cc2c(cc1OCC)-n1cccc1C(c1cccc(F)c1)NC2.Cl (stereo not drawn) | -14.8 |
| Cc1c(C)c2ccc(OCC(=O)N3CCN(c4ccccc4)CC3)cc2oc1=O | -36.1 |
| CCCN(CCC)C1Sc2ccc(C(=O)OC)cc2NC1=O (stereo not drawn) | -9.31 |
| CC(C(=O)N=c1sc2ccccc2n1C)N1C(=O)C2CC=CCC2C1=O (stereo not drawn) | -40.2 |
| COc1ccccc1N(C)S(=O)(=O)c1ccc(C(=O)OCC(=O)NCCC2=CCCCC2)cc1 | -4.24 |
| O=C(O)c1cc(S(=O)(=O)N2CCCCCC2)ccc1Cl | 20 |
| Oc1ccccc1/C=N/c1c(-c2ccco2)nc2ccccn12 | -4.17 |
| Cc1noc(C)c1COc1ccc(CC(=O)NC2CCCCCC2)cc1 | 39.5 |
| Cc1ccc(C)c(NS(=O)(=O)c2ccc3c(c2)NC(=O)CCS3)c1 | -15 |
| CCn1cc(CN2CCCC(C(=O)c3sccc3C)C2)cn1 (stereo not drawn) | -27.3 |
| CCCCCOC(=O)c1ccc(N2C(=O)C3C4C=CC(C4)C3C2=O)cc1 (stereo not drawn) | -6.84 |
| O=C(Nc1ccccc1)c1ccc(Br)c(S(=O)(=O)Nc2ccccn2)c1 | 14.5 |
| CCCOC(=S)NC(=O)c1sc2ccccc2c1Cl | 12.3 |
| CCN(CC)CCCOC(=O)C(OC(C)C)(c1ccccc1)c1ccccc1.Cl | -31.9 |
| Cc1cc(=O)oc2cc(OCCCN3C(=O)c4ccccc4C3=O)ccc12 | 10.4 |
| C=CCNC(=O)NC(=O)COn1nnc2ccc(S(=O)(=O)N(C)C)cc21 | 5.69 |
| O=C(c1ccccc1)N1CCC(CC2CC(c3ccc(Cl)cc3)=NO2)(C(=O)NCC2CCCCC2)CC1 (stereo not drawn) | -52 |
| NS(=O)(=O)c1ccc(CCNC(=O)c2ccc(-c3ccccc3)cc2)cc1 | 9.92 |
| Cc1[nH]nc2c1C1(CCOCC1)C(C#N)=C(N)O2 | -56.7 |
| Cc1ccc(-n2c3c(c(O)c(-c4ccccc4)c2=O)C(=O)CC(C)(C)C3)cc1 | -55.2 |
